The source of these data is PubChem BioAssay (Tox21).

Records with an inconclusive call do not appear. Where a call stands in place of a potency, no number is given. Calls of active or inactive are those of the source. Unless noted, the call rests on the fitted dose curve; in most records, active means well fitted curve in the direction sought with a large enough effect in the repeat runs; inconclusive means weak or mixed curves; inactive means no such curve, though single readings can be large; an effect the other way counts as inactive or inconclusive. Where a SMILES comes first, the peptide text is derived from it. [ ]: non-standard residue; d: D form. pGlu = O=C1CC[C@@H](C(=O)O)N1

A short description of one assay: qHTS assay to identify small molecule antagonists of the estrogen related receptor (ERR) signaling pathway from Tox21 library (AID 1224848). Further: nearly all actives have a fitted effect of over 50% in size. The following applies: ERR reporter cell line, luciferase antagonist mode, 18 h; series mostly up to 92.4 µM. An outline of the steps:
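Compounds dissolved in DMSO are pin-transferred onto ERR reporter cells (2,000 per well) that have settled for 6 h at 37 C. Plates then incubate 18 h at 37 C before ONE-Glo luciferase reagent and a luminescence read 30 min later.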
For orientation: Quantitative high-throughput screening tests each substance at several concentrations.
On to `CCCCCCC#CC(=O)OC`, for which the Potency result is “inactive”.
On the same count and under the same terms, then `O=Cc1cccc(Br)c1`, with “inactive”.
On to `Cc1ccc(C(=O)c2ccc(CC(=O)O)n2C)cc1`, for which the Potency entry is “inactive”.
The same measure, in the same setting: then `COc1ccc2cc1Oc1cc3c(cc1OC)CC[N+](C)(C)[C@H]3Cc1ccc(cc1)Oc1c(OC)c(OC)cc3c1[C@@H](C2)[N+](C)(C)CC3`, with “inactive”.
Regarding `CC(C)C[C@@H](N)C(=O)O`, the activity, negative = inhibition was 12.8% [at 19 µM] (inactive).
As to `O=C(O)CC(C(=O)O)S(=O)(=O)O` (centres undefined), the Potency entry is “inactive”.
Same read-out and setting: then `CC1(C)OC[C@@H](COC(=O)CCc2ccc(OC[C@@H](O)CNCCNC(=O)N3CCOCC3)cc2)O1`, with “inactive”; and `Clc1cc(Cl)cc(Cl)c1`, with “inactive”.
On the same count and under the same terms, with `CO/N=C(\C(=O)N[C@@H]1C(=O)N2C(C(=O)O)=C(CSc3nc(=O)c(O)nn3C)CS[C@H]12)c1csc(N)n1` the entry was “inactive”; with `CCNC(=O)[C@@H]1CCCN1C(=O)[C@H](CCCN=C(N)N)NC(=O)[C@H](CC(C)C)NC(=O)CNC(=O)[C@H](Cc1ccc(O)cc1)NC(=O)[C@H](CO)NC(=O)[C@H](Cc1c[nH]c2ccccc12)NC(=O)[C@H](Cc1cnc[nH]1)NC(=O)[C@@H]1CCC(=O)N1` ([pGlu]HWSYGLRP-NHEt), “inactive”.
With `CCCO[Si](OCCC)(OCCC)OCCC`, the Potency entry was “inactive”.
Regarding `CC(C)(C)c1ccc(-c2ccc(C(C)(C)C)cc2)cc1`, the Potency entry was “inactive”.
Consider `CC(C#N)(CCC(=O)O)N=NC(C)(C#N)CCC(=O)O` (centres undefined), for which the Potency entry was “inactive”.
On the same count and under the same terms, with `CCCCOCCOC(=O)CCCCCCCCC(=O)OCCOCCCC` the entry was “inactive”; with `COc1cc(C)nc(-n2nc(C)cc2OC)n1`, “inactive”.
Still for that read-out and setting: then `O=S(=O)(O)c1cccc2c(S(=O)(=O)O)cccc12`, with “inactive”.
On the same count and under the same terms, then `CCCCCC(=O)OCCc1ccccc1`, with “inactive”.
Consider `COc1ccccc1OCC1CNC(=O)O1` (centres undefined), for which the Potency entry was “inactive”.
Still for that read-out and setting: then `CCC(C(=O)NC(=O)NC(C)=O)c1ccccc1` (centres undefined), with “inactive”; and `CC[C@H]1OC(=O)[C@H](C)[C@@H](O[C@H]2C[C@@](C)(OC)[C@@H](O)[C@H](C)O2)[C@H](C)[C@@H](O[C@@H]2O[C@H](C)C[C@H](N(C)C)[C@H]2O)[C@](C)(OC)C[C@@H](C)C(=O)[C@H](C)[C@@H](O)[C@]1(C)O`, with “inactive”; and `CC(=O)Oc1cccc(C)c1`, with “inactive”.

A short description of the next assay: qHTS assay to identify small molecule agonists of the estrogen related receptor (ERR) signaling pathway from Tox21 library (AID 1224849; calls by dose curve; further: nearly all actives have a fitted effect of over 15% in size). The following applies: ERR reporter cell line, ONE-Glo luciferase, 18 h; series mostly up to 92.4 µM. An outline of the steps:
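Tox21 compounds tested for ERR agonism in an NTP reporter cell line: 18 h treatment at 37 C, then ONE-Glo luminescence.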
For `CCCCCCC#CC(=O)OC`, the result was inactive.
On the same count and under the same terms, then `O=Cc1cccc(Br)c1`, with “inactive”.
The same measure, in the same setting: then `Cc1ccc(C(=O)c2ccc(CC(=O)O)n2C)cc1`, with “inactive”.
Same read-out and setting: with `COc1ccc2cc1Oc1cc3c(cc1OC)CC[N+](C)(C)[C@H]3Cc1ccc(cc1)Oc1c(OC)c(OC)cc3c1[C@@H](C2)[N+](C)(C)CC3` the entry was “inactive”.
On to `CC(C)C[C@@H](N)C(=O)O`, for which the activity change, positive = activation is 7.21% [at 19 µM] (inactive).
As to `O=C(O)CC(C(=O)O)S(=O)(=O)O` (centres undefined), the call was inactive.
Same read-out and setting: then `CC1(C)OC[C@@H](COC(=O)CCc2ccc(OC[C@@H](O)CNCCNC(=O)N3CCOCC3)cc2)O1`, with “inactive”; and `Clc1cc(Cl)cc(Cl)c1`, with “inactive”.
On the same count and under the same terms, then `CO/N=C(\C(=O)N[C@@H]1C(=O)N2C(C(=O)O)=C(CSc3nc(=O)c(O)nn3C)CS[C@H]12)c1csc(N)n1`, with “inactive”; and `CCNC(=O)[C@@H]1CCCN1C(=O)[C@H](CCCN=C(N)N)NC(=O)[C@H](CC(C)C)NC(=O)CNC(=O)[C@H](Cc1ccc(O)cc1)NC(=O)[C@H](CO)NC(=O)[C@H](Cc1c[nH]c2ccccc12)NC(=O)[C@H](Cc1cnc[nH]1)NC(=O)[C@@H]1CCC(=O)N1` ([pGlu]HWSYGLRP-NHEt), with “inactive”; and `CCCO[Si](OCCC)(OCCC)OCCC`, with “inactive”.
As to `CC(C)(C)c1ccc(-c2ccc(C(C)(C)C)cc2)cc1`, the molecule was classed as inactive.
For the molecule `CC(C#N)(CCC(=O)O)N=NC(C)(C#N)CCC(=O)O` (centres undefined), the outcome was inactive.
Turning to `CCCCOCCOC(=O)CCCCCCCCC(=O)OCCOCCCC`, the molecule was classed as inactive.
For the molecule `COc1cc(C)nc(-n2nc(C)cc2OC)n1`, the call was inactive.
Consider `O=S(=O)(O)c1cccc2c(S(=O)(=O)O)cccc12`, for which the call was inactive.
On the same count and under the same terms, with `CCCCCC(=O)OCCc1ccccc1` the entry was “inactive”; with `COc1ccccc1OCC1CNC(=O)O1` (centres undefined), “inactive”.
On the same count and under the same terms, then `COC(=O)C1=C(C)NC(C)=C(C(=O)OC(C)C)C1c1cccc2nonc12` (centres undefined), with “inactive”; and `CCC(C(=O)NC(=O)NC(C)=O)c1ccccc1` (centres undefined), with “inactive”.
Still for that read-out and setting: then `CC[C@H]1OC(=O)[C@H](C)[C@@H](O[C@H]2C[C@@](C)(OC)[C@@H](O)[C@H](C)O2)[C@H](C)[C@@H](O[C@@H]2O[C@H](C)C[C@H](N(C)C)[C@H]2O)[C@](C)(OC)C[C@@H](C)C(=O)[C@H](C)[C@@H](O)[C@]1(C)O`, with “inactive”.
Take `CC(=O)Oc1cccc(C)c1`: the outcome was inactive.

A short description of a further assay: qHTS RealTime-Glo MT Cell Viability Assay in HepG2 cells - 24 hour (AID 1224867). Further: nearly all actives have a fitted effect of over 50% in size. The note with it: RealTime-Glo luminescence; series mostly up to 76.8 µM. An outline of the steps:
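Compound treatment began 5 h after plating HepG2 cells (600/well) with NanoLuc luciferase and prosubstrate. Plates stayed at 37 C for 40 h; luminescence was captured at six time points, 0 h through 40 h.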
With `CCCCCCC#CC(=O)OC`, the outcome was inactive.
Still for that read-out and setting: then `O=C(O)CCSCCC(=O)O`, with “inactive”; and `O=Cc1cccc(Br)c1`, with “inactive”; and `Cc1ccc(C(=O)c2ccc(CC(=O)O)n2C)cc1`, with “inactive”.
Same read-out and setting: then `CCCCCCCCCCCCCCCCCCO`, with “inactive”.
Turning to `CCN(C=O)CC`, the molecule was classed as inactive.
On the same count and under the same terms, then `Cc1ccc(C(=O)c2ccccc2)cc1`, with “inactive”.
Consider `CC(C)C[C@@H](N)C(=O)O`, for which the activity change, negative = cytotoxicity was 3.14% [at 15.8 µM] (inactive).
Take `O=C(O)CC(C(=O)O)S(=O)(=O)O` (centres undefined): the molecule was classed as inactive.
Take `CC1(C)OC[C@@H](COC(=O)CCc2ccc(OC[C@@H](O)CNCCNC(=O)N3CCOCC3)cc2)O1`: the call was inactive.
Same read-out and setting: with `CC(CC=O)CC(C)(C)C` (centres undefined) the entry was “inactive”; with `NC(CCC(=O)O)C(=O)O` (centres undefined), “inactive”; with `CCOC(=O)C(=O)CCCCCCl`, “inactive”.
As to `Clc1cc(Cl)cc(Cl)c1`, the molecule was called inactive.
Same read-out and setting: then `CO/N=C(\C(=O)N[C@@H]1C(=O)N2C(C(=O)O)=C(CSc3nc(=O)c(O)nn3C)CS[C@H]12)c1csc(N)n1`, with “inactive”.
On to `CCNC(=O)[C@@H]1CCCN1C(=O)[C@H](CCCN=C(N)N)NC(=O)[C@H](CC(C)C)NC(=O)CNC(=O)[C@H](Cc1ccc(O)cc1)NC(=O)[C@H](CO)NC(=O)[C@H](Cc1c[nH]c2ccccc12)NC(=O)[C@H](Cc1cnc[nH]1)NC(=O)[C@@H]1CCC(=O)N1` ([pGlu]HWSYGLRP-NHEt), for which the outcome was inactive.
On the same count and under the same terms, with `CCCO[Si](OCCC)(OCCC)OCCC` the entry was “inactive”; with `CCCCCCCCCCCCSC`, “inactive”; with `CC(C)(C)c1ccc(-c2ccc(C(C)(C)C)cc2)cc1`, “inactive”.
On the same count and under the same terms, then `CC(C#N)(CCC(=O)O)N=NC(C)(C#N)CCC(=O)O` (centres undefined), with “inactive”; and `NCCCC[C@H](N[C@@H](CCc1ccccc1)C(=O)O)C(=O)N1CCC[C@H]1C(=O)O`, with “inactive”.
Consider `CC(=O)Nc1ccc(OCC(O)CNC(C)C)cc1` (centres undefined), for which the outcome was inactive.
Same read-out and setting: then `CCCCOCCOC(=O)CCCCCCCCC(=O)OCCOCCCC`, with “inactive”.
Take `CC(C)C(=O)OC(=O)C(C)C`: the outcome was inactive.
The same measure, in the same setting: with `CCCOC(=O)CC` the entry was “inactive”.
The same measure, in the same setting: then `COc1cc(C)nc(-n2nc(C)cc2OC)n1`, with “inactive”; and `O=[N+]([O-])c1ccc(/C=N\O)o1`, with “inactive”; and `[O-][n+]1cccc(CO)c1`, with “inactive”.
The same measure, in the same setting: then `O=S(=O)(O)c1cccc2c(S(=O)(=O)O)cccc12`, with “inactive”.
On to `CCCCCC(=O)OCCc1ccccc1`, for which the outcome was inactive.
On to `COc1ccccc1OCC1CNC(=O)O1` (centres undefined), for which the molecule was called inactive.
Same read-out and setting: then `CCCCCC(C)N` (centres undefined), with “inactive”; and `CCC(C(=O)NC(=O)NC(C)=O)c1ccccc1` (centres undefined), with “inactive”; and `CC[C@H]1OC(=O)[C@H](C)[C@@H](O[C@H]2C[C@@](C)(OC)[C@@H](O)[C@H](C)O2)[C@H](C)[C@@H](O[C@@H]2O[C@H](C)C[C@H](N(C)C)[C@H]2O)[C@](C)(OC)C[C@@H](C)C(=O)[C@H](C)[C@@H](O)[C@]1(C)O`, with “inactive”.
Same read-out and setting: then `C=CCOCC(O)CO` (centres undefined), with “inactive”; and `CC(=O)Oc1cccc(C)c1`, with “inactive”.
